Source: PubChem BioAssay (several laboratories)
In the library only some 1.9% were active in any assay of this set; here they are far more common.
PABP FP inh = blocks human PABP binding to poly(A) RNA | 290,000 tested, 1% active | calls only at 35 µM | fluorescence polarization | P11940;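 also: calls also rest on retests at 20 µM and on dose response follow-up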
Target sequence (P11940 whole entry, looked up): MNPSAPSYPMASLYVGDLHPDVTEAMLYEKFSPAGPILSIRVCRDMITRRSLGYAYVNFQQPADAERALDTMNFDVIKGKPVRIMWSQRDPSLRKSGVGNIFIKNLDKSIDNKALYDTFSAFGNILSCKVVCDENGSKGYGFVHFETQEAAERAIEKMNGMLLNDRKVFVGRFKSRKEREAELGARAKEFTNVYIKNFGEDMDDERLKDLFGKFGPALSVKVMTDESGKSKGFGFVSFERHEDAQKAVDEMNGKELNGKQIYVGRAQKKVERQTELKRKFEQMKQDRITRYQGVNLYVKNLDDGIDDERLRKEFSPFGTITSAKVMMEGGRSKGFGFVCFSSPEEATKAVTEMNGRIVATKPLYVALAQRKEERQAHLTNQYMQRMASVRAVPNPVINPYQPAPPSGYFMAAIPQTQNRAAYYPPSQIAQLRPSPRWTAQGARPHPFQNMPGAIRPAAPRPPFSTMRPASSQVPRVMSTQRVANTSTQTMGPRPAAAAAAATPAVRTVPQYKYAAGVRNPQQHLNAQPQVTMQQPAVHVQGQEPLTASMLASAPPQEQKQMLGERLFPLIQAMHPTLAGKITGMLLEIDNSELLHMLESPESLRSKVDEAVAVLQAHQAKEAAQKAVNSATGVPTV
14-3-3 Bad inh = disrupts binding of bovine 14-3-3 zeta to phospho-Bad peptide | inhibition, % at 21.7 µM | TR-FRET 14-3-3zeta/Dy647-pBad peptide displacement, 1 h | P63103 | 220,000 tested, 0.71% active;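 active = inhibition above about 70%, limit read from the data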;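 also: 0% = full 14-3-3 plus peptide FRET controls and 100% = background without 14-3-3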
eIF4E-4G inh = inhibitors of eIF4E and eIF4G interaction in translation initiation; 220,000 tested, 0.37% active; inhibition, % at 21.7 µM; AID 782; TR-FRET eIF4E-eIF4GI(517-606) binding, 2 h; P63073+Q04637;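 active = inhibition above about 30%, limit read from the data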;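 also: 0% = full FRET control wells and 100% = background wells lacking eIF4GI fragment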
eIF4H FP inh = inhibitors of RNA binding by human eIF4H; Q15056; eIF4H fluorescence polarization binding assay; inhibition, % at 35 µM; 290,000 tested, 0.94% active;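 also: calls also rest on retests at 20 µM and on dose response follow-up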
PABP1 MLLE inh = blocks PAM2 peptide binding to the PABP1 MLLE domain; inhibition, % at 20 µM; GST-MLLE / FITC-PAM2 fluorescence polarization; 360,000 tested, 0.36% active; P11940; in the data active = inhibition above about 35%, passing the limit was not always enough;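 also: plate controls were DMSO wells with GST-MLLE for no effect and wells lacking GST-MLLE protein for full effect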
* marks the source's active call; other numbers are inactive results; i = inactive; ? = inconclusive; . = no result given; + = active, no number; [ ] = dose if it differs, or a comment. Unless noted, no rule for the calls is given here.

SMILES | PABP FP inh | 14-3-3 Bad inh | eIF4E-4G inh | eIF4H FP inh | PABP1 MLLE inh
O=C(CSc1nc(O)c(Cc2ccccc2)c(=O)[nH]1)Nc1ccccc1 | i | -1 | -1 | 1 | 43*
Cc1cccc(CSc2ccc(-c3ccco3)nn2)c1 | + | 2 | 2 | 52* | 17
Cc1nonc1C(=O)N/N=C/c1ccc(O)c(O)c1 | i | -3 | 7 | 5 | -11
COc1ccc(/C=C/C(=O)c2c(O)cc(C)oc2=O)c(OC)c1 | + | 8 | -7 | ? | -93
Nc1nc(O)c(N=Nc2ccc(S(N)(=O)=O)cc2)c(=O)[nH]1 | i | . | . | -4 | .
CCOC(=O)c1ccc(N=c2ssnc2Cl)cc1 | i | 34 | 39* | 1 | 19
Cc1nc(-c2ccccc2)cc(-c2ccccc2)n1 | . | . | . | . | 9
CCCCCCC(=O)N(O)C1CC(=O)N(c2ccc(Cl)cc2)C1=O (centres undefined) | i | 2 | 0 | -12 | 23
O=C(CSc1ccc(-c2ccco2)nn1)NCc1ccc(Cl)cc1 | i | 1 | 2 | 1 | 22
COc1cc(CNc2ccc(N3CCCC3)cc2)ccc1OCc1ccccc1F | i | 2 | 32*[fluorescence artefact?] | 99 | -34
CCOc1ccc(-n2c(SCC(=O)N3CCc4ccccc43)nnc2-c2c[nH]c3ccccc23)cc1 | i | 93* | 14 | -3 | 20
Clc1ccc(-c2nnc(CSc3nnc(-c4cccs4)n3Cc3ccccc3)o2)cc1 | i | 8 | 4 | -5 | -1
CSc1cccc(NC(=O)/C=C/c2ccco2)c1 | + | -8 | 8 | 57* | -3
CC(C)=CCc1c(O)cc2oc3c(CC=C(C)C)c(O)c(O)c(CC=C(C)C)c3c(=O)c2c1O | i | -2 | -14 | 58* | -47
Nc1ccc2oc(C3CCCCC3)nc2c1 | i | -16 | 0 | -5 | 14
COc1ccc(CN(C)C(C)C(=O)Nc2ccc(S(=O)(=O)N3CCCC3)cc2)c(OC)c1OC (centres undefined) | i | -7 | -1 | -1 | .
CC1=NN(c2ccc(Cl)c(C(=O)O)c2)C(=O)/C1=C\c1ccc(-c2ccc(C(=O)O)cc2)o1 | i | -25 | 21 | 52* | 16
CC1=CC2=NC(=O)CC(C)(C(=O)N(CC(=O)NC3CCCC3)c3cc(C)cc(C)c3)N2C=C1 (centres undefined) | i | 1 | 35* | 2 | 9
CCN1C(=O)C(O)(C2COC(C)(C)CC2=O)c2ccccc21 (centres undefined) | i | -11 | -7 | 0 | 5
COc1ccccc1NC(=O)Cn1c(O)c(N=NC(=O)c2ccccc2O)c2ccccc21 | i | 79* | 25 | 30 | -21
COc1ccc(NC(=O)CN2CCCCCC2)cc1OC | i | . | . | -9 | 5
Cc1ccc(N(C(=O)Cn2nnc(-c3ccc(C)o3)n2)C(C(=O)NC2CCCC2)c2ccncc2)cc1 (centres undefined) | i | . | . | 5 | -10
CSc1ccccc1NC(=O)CN(C)Cc1cccc(Cl)c1 | i | 72* | 2 | -7 | 9
CC1=NN(c2ccc(C(=O)O)cc2)C(=O)/C1=C/c1ccc(-c2ccccc2F)o1 | i | . | . | 28 | 33
O=C(N/N=C/c1cccn1-c1cccc(C(=O)O)c1)Nc1ccccc1 | + | -10 | 5 | ? | -2
SMILES | PABP FP inh | 14-3-3 Bad inh | eIF4E-4G inh | eIF4H FP inh | PABP1 MLLE inh
Cc1ccc(OCC(=O)Sc2ccc(C)cc2)cc1 | i | 5 | 3 | -1 | 25
O=C(N/N=C/c1ccncc1)c1cc2ccccc2cc1O | i | . | . | -5 | -6
O=C(CCl)Nc1cccc2ncccc12 | + | -9 | -2 | 104* | 14
O=C1c2ccccc2C(=O)N1Cc1nc2ccccc2c(=O)n1Cc1ccco1 | i | . | . | -3 | .
CCCCNC(=O)C1(C)CCCCN1C(=O)c1ccc(C)c(F)c1 (centres undefined) | . | . | . | . | 2
CCOc1ccc2nc(Cl)c(C3CC(c4ccco4)=NN3S(C)(=O)=O)cc2c1 (centres undefined) | i | 1 | -1 | 5 | -25
Cc1cccc(NC2(C(F)(F)F)N=C3SCCN3C2=O)n1 (centres undefined) | i | -4 | -17 | -5 | 40*
CCCCN(C(C)=O)c1c(CC)nc2ccc(C(=O)Nc3cccc(OCC(=O)N(C)C)c3)cn12 | . | . | . | . | -1
CCCn1nc(C(=O)OCC(=O)Nc2ccc(C)cc2)c2ccccc2c1=O | . | . | . | . | -4
CC1Cc2ccccc2N1C(=O)CCS(=O)(=O)c1ccc2c(c1)NC(=O)CS2 (centres undefined) | + | . | . | 58 | -16
CS(=O)(=O)c1cnc(-c2ccccc2)nc1-c1ccc(Cl)c(Cl)c1 | i | 73* | 6 | 5 | -3
CN(C)c1cccc(C(=O)NCCCSc2ccccc2)c1 | i | . | . | -5 | 7
Cc1cccc(/N=C/c2c(O)cc(C)oc2=O)n1 | + | 9 | -2 | 78* | -12
CC(=O)Nc1ccc(C(=S)NCC2(N(C)C)CCCCC2)cc1 | + | -9 | 1 | + | 13
O=C(COC(=O)c1ccc2ncsc2c1)Nc1ncc(Cl)cc1Cl | i | 73*[fluorescence artefact?] | -27 | -3 | 4
OC1Cc2ccccc2C1Nc1cccc(C(F)(F)F)c1 (centres undefined) | . | . | . | . | 0
CCOc1ccc(C(=O)C2CCN(C(=O)c3ccc([N+](=O)[O-])cc3)CC2)cc1 | i | . | . | 13 | 10
N#C/C(=C/c1ccc(OC(=O)c2ccc(Br)s2)cc1)c1nc2ccccc2[nH]1 | . | . | . | . | -5
c1cncc(-c2nc(-c3ccco3)cs2)c1 | i | 73* | 15 | 37 | 21
CCN(CCCNC(=O)C1CCN(S(=O)(=O)CC)CC1)c1ccccc1 | i | 1 | 2 | -4 | -1
O=C(NCCN1CCCC1=O)C1CCC(=O)N(CCc2cccc(F)c2)C1 (centres undefined) | i | . | . | -10 | 11
Cc1cc(N2CCCCC2)nc(NCc2ccccc2)n1 | i | -3 | 67* | 4 | -1
CCNC(=O)C1(C)CCN(C(=O)c2ccc(-c3ccccc3)cc2)C1 (centres undefined) | . | . | . | . | 10
O=C(CSc1ncn(-c2ccccc2)n1)Nc1ccc2c(c1)OCCO2 | i | -4 | 4 | 1 | 37*
COc1ccc2c(C(=O)CN3CCN(c4ccccc4)CC3)c[nH]c2c1 | + | -5 | 0 | 69* | -36
Cc1ccc(C)c(OCc2nc3ccc(S(=O)(=O)Nc4c(C)n(C)n(-c5ccccc5)c4=O)cc3[nH]2)c1 | i | 2 | 0 | 8 | 10
